Screening data as filed in PubChem.
Shown are actives, neighbours in structure and some others; about 9.2% of the full set was active somewhere.
ELG1 genotoxic: qHTS screen for small molecules that induce genotoxicity in human embryonic kidney (HEK293T) cells expressing luciferase-tagged ELG1; Potency, µM (doses to about 46 µM), most hits filed as activators; HEK293T ELG1-luciferase reporter, luminescence, 16 h; 1.3% of 330,000 active; also: nearly all actives have a fitted effect of over 60% in size
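ELG1-luciferase HEK293T cells, 2,000/well; compound pinned in; 16 hr, 37 °C, 5% CO2; ONE-Glo, 30 min RT; luminescence on CCD imager.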
Rab9 prom act: qHTS Assay for Rab9 Promoter Activators | Huh7 Rab9 promoter-luciferase reporter, luminescence, 24 h | Potency, µM (titrated, usually from 9.22 µM), usual class: activators | 2.8% of 320,000 active | AID 485297, 2010; also: nearly all actives have a fitted effect of over 60% in size
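Huh7 cells stably carrying a Rab9 promoter-luciferase reporter, 1500 cells per well in OP-MEM I with 10% FBS, treated with compound 24 hours at 37C. Luciferase activity read by luminescence after 10 minutes with Amplite reagent.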
ELG1 repair inh: qHTS screen for small molecules that inhibit ELG1-dependent DNA repair in human embryonic kidney (HEK293T) cells expressing luciferase-tagged ELG1; 2.3% of 330,000 active; Potency, µM (series often up to 46.1 µM), hits mostly inhibitors; HEK293T ELG1-luciferase reporter, luminescence, 16 h; DNA damage induced by 5-fluorouridine; also: nearly all actives have a fitted effect of over 55% in size
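Reporter activity after DNA damage by 5-fluorouridine is monitored. Compound-treated cells incubate 16 hr at 37 °C, then ONE-Glo is added for 30 min before luminescence reading.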
FLuc modulator: qHTS profiling assay for firefly luciferase inhibitor/activator using purifed enzyme and Km concentrations of substrates (counterscreen for miR-21 project); purified FLuc, Km substrates, luminescence inhibition; Potency, µM (top dose mostly 57.5 µM), usual class: inhibitors; 6.9% of 360,000 active; AID 588342, 2011; also: nearly all actives have a fitted effect of over 55% in size
Target sequence (P08659 whole entry, looked up): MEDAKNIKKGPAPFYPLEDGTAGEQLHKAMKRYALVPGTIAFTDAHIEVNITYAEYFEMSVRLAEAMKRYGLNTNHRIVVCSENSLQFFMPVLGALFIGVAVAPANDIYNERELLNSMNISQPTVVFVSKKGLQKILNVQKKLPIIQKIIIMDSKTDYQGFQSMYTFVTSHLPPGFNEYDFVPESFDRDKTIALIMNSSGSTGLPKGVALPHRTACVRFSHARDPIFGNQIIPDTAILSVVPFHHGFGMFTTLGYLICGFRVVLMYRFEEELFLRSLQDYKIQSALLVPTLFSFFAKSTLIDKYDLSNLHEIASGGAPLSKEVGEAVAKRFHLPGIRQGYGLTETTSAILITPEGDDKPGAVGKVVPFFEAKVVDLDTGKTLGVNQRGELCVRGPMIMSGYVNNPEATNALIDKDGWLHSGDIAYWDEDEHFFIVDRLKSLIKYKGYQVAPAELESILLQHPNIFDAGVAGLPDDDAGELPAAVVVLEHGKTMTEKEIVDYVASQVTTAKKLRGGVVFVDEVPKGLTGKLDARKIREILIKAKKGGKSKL
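Purified P. pyralis luciferase, 10 nM final, with Km-level 10 uM D-luciferin and 10 uM ATP in 50 mM Tris acetate pH 7.5, 10 mM Mg acetate, 0.01% Tween-20, 0.05% BSA; 6-point qHTS titration about 60 µM downward; luminescence read.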
SMN2 splice up: qHTS Assay for Enhancers of SMN2 Splice Variant Expression; 2.8% of 210,000 active; Potency, µM (titrated, usually from 46.1 µM), usual class: activators; HEK293 SMN2-luciferase splicing reporter, luminescence, 30-36 h; also: nearly all actives have a fitted effect of over 55% in size
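HEK293 cells carry an SMN2 minigene-luciferase reporter in which exon 7 inclusion puts luciferase in frame. Cells were seeded at 2000 cells/well, attached for 10-12 hours, then exposed to compounds for 30-36 hours at 37C before ONE-Glo luminescence.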
NPC1 prom act: qHTS Assay for NPC1 Promoter Activators | 2.4% of 320,000 active | Huh7 NPC1 promoter luciferase reporter, 24 h | Potency, µM (doses to about 9.22 µM), usual class: activators | AID 485313, 2010; also: nearly all actives have a fitted effect of over 60% in size
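Compounds in DMSO were transferred onto Huh7 NPC1-luciferase reporter cells pre-incubated 2 h; after 24 h at 37 °C, Amplite reagent was dispensed and luminescence recorded 10 min later.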
Each line names hits and unclear results; the compound was inactive in the other large screens. Calls follow the shape of the dose curve; as a rule, active = well fitted curve in the direction sought with a large enough effect; inconclusive = small, poorly fitted or top-dose-only effect, or another doubt; inactive = no such curve, though single readings can be large; an effect the other way counts as inactive or inconclusive.

Cc1ccc(-c2cc(N)n(-c3ccccc3)n2)cc1	ELG1 genotoxic inconclusive, Rab9 prom act 2.8µM, ELG1 repair inh inconclusive, FLuc modulator 1.7µM, SMN2 splice up 11µM, NPC1 prom act 1.1µM
CCOc1ccc2oc(=O)cc(CN3CCN(c4ccc(Cl)cc4)CC3)c2c1	none (no result: ELG1 genotoxic, Rab9 prom act, ELG1 repair inh, NPC1 prom act)
Fc1cccc(Nc2ncnc3c2cnn3-c2ccccc2)c1	ELG1 genotoxic inconclusive, Rab9 prom act inconclusive, ELG1 repair inh inconclusive, FLuc modulator 17µM, NPC1 prom act inconclusive (no result: SMN2 splice up)
CCCOc1ccc(-c2c(=O)n(O)c3ccccc3[n+]2[O-])cc1	ELG1 repair inh inconclusive, FLuc modulator inconclusive (no result: SMN2 splice up)
Cc1ccc(C)c(N2CCN(C(=O)C3CCN(S(=O)(=O)c4ccc5[nH]c(=O)oc5c4)CC3)CC2)c1	none (no result: ELG1 genotoxic, Rab9 prom act, ELG1 repair inh, SMN2 splice up, NPC1 prom act)
COc1ccc(OC)c(NC(=O)Nc2ccc3c(c2)CCC3)c1	FLuc modulator 27µM (no result: SMN2 splice up)
COc1ccc([N+](=O)[O-])cc1/C=N/NC(=O)c1nonc1N	none
Cc1[nH]c2ccccc2c1C(=O)COc1ccccc1	ELG1 repair inh inconclusive, FLuc modulator inconclusive (no result: SMN2 splice up)
Cc1ccc(N2CC(C)Cn3c2nc2c3c(=O)[nH]c(=O)n2C)cc1C (stereo unspecified)	ELG1 repair inh 9.2µM (no result: SMN2 splice up)
O=C(NCCCN1CCOCC1)c1cc2c([nH]c3ccccc32)c(-c2cccc(Br)c2)n1	ELG1 repair inh 1.6µM (no result: SMN2 splice up)
CCc1nnc(NS(=O)(=O)c2ccc(N/C=C\C(=O)c3cccc(OC)c3)cc2)s1	FLuc modulator 17µM
CC1CC(C)CN(C(=O)c2cc3cc(Br)cc(Br)c3o2)C1 (stereo unspecified)	ELG1 genotoxic inconclusive, ELG1 repair inh inconclusive, FLuc modulator 16.9µM
COc1ccc(CN2CCNC(=O)C2CC(=O)N2CCCN(C(C)=O)CC2)c(OC)c1 (stereo unspecified)	none (no result: SMN2 splice up)
O=C(Nc1noc2ccccc12)c1c(F)cccc1F	FLuc modulator 7.6µM, SMN2 splice up 22µM (no result: ELG1 genotoxic, Rab9 prom act, ELG1 repair inh, NPC1 prom act)
C[C@H](NC(=O)c1nc[nH]c1C(=O)N1CCc2ccccc2C1)C(=O)OCc1ccccc1	none (no result: SMN2 splice up)
Cc1nc(Nc2ccccc2Cl)sc1C(=O)Nc1ccccc1	FLuc modulator 19µM
COc1ccc(C)cc1N1CC(C(=O)OCc2nc(N)nc(Nc3ccccc3C)n2)CC1=O (stereo unspecified)	none (no result: SMN2 splice up)
c1cncc(-c2nnc(-c3cccs3)o2)c1	Rab9 prom act inconclusive, ELG1 repair inh inconclusive
Oc1ccccc1N1CCN(c2ncnc3scc(-c4ccccc4)c23)CC1	ELG1 repair inh 18µM (no result: SMN2 splice up)
O=C(CC(Nc1ccc(Cl)cc1Cl)C(=O)O)c1ccccc1 (stereo unspecified)	ELG1 genotoxic 6.5µM, ELG1 repair inh inconclusive, FLuc modulator 2.7µM (no result: SMN2 splice up)
CCc1ccc2oc(C(=O)N3CCN(c4ccccc4OC)CC3)cc(=O)c2c1	ELG1 repair inh inconclusive, FLuc modulator inconclusive (no result: SMN2 splice up)
COc1ccc(/C(C)=N/N2C(=O)c3ccccc3NC2c2ccc(O)c(OC)c2)cc1 (stereo unspecified)	ELG1 genotoxic inconclusive, Rab9 prom act inconclusive, ELG1 repair inh inconclusive, FLuc modulator 13.5µM (no result: SMN2 splice up)
O=C(CSc1nc2nn(-c3ccccc3)c(=O)c-2c2n1CCCCC2)Nc1ccccc1[N+](=O)[O-]	ELG1 repair inh inconclusive (no result: SMN2 splice up)
COc1cc(CN2CCCC(N3CCc4ccccc4C3)C2)c(Cl)cc1O (stereo unspecified)	none (no result: SMN2 splice up)
Cc1ccc(CNC(=O)Cn2ncc3c([nH]c4ccc(C)cc43)c2=O)cc1	none (no result: ELG1 genotoxic, Rab9 prom act, ELG1 repair inh, SMN2 splice up, NPC1 prom act)
Cc1ccc(C(=O)c2oc3ccccc3c2N)cc1	ELG1 genotoxic inconclusive, Rab9 prom act inconclusive, ELG1 repair inh inconclusive, FLuc modulator 16.9µM, SMN2 splice up 12.6µM, NPC1 prom act inconclusive
CCCCc1nc2cc(C(=O)NC(C)c3cnn(C)c3)ccc2o1 (stereo unspecified)	ELG1 genotoxic inconclusive, Rab9 prom act 3.98µM, ELG1 repair inh inconclusive, FLuc modulator inconclusive, NPC1 prom act inconclusive (no result: SMN2 splice up)
Cn1c(CC(=O)Nc2ccccc2)nnc1SCC(=O)Nc1ccc(N2CCOCC2)cc1	ELG1 genotoxic inconclusive, ELG1 repair inh inconclusive, FLuc modulator 12µM (no result: SMN2 splice up)
